Source: PubChem BioAssay AID1159580 (chemical genetic matrix, 2015)
Values joined by “and” are separate entries in the source; they are usually repeats but may differ in a detail not shown here. Identical values can stand only once. Out of some 5,500 compounds screened, about 2,000 (36%) were called active. Another 18% or so got no clear call; they are omitted. Cut-off read from the data, not from the text of the source: active = normalized growth mostly below about 0.91 (no sharp cut-off); inconclusive = no clear call, values can overlap the other calls; inactive = mostly above about 0.92. This is one part of the list.

Assay: chemical genetic growth profiling, strain panel (AID 1159580);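 note: tested at 20 µM; growth read once vehicle control cultures reached saturation at 30 °C; 1 = growth at the plate median or of vehicle wells; lower values mean less growth of the strain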
Details: S. cerevisiae deletion strains, growth OD

Measured: normalized growth

O=C1c2cccc(O)c2C(=O)c2c(O)cccc21
active: locus YAL013W, strain DEP1, stronger effect = lower value 0.799 | locus YAL021C, strain ccr4, stronger effect = lower value 0.837 | locus YAL026C, strain drs2, stronger effect = lower value 0.823 | locus YBR009C, strain hhf1, stronger effect = lower value 0.821 | locus YBR021W, strain FUR4, stronger effect = lower value 1.18 [resistant] | locus YBR023C, strain chs3, stronger effect = lower value 0.909 | locus YBR229C, strain ROT2, stronger effect = lower value 0.898 | locus YBR231C, strain swc5, stronger effect = lower value 0.733 | locus YBR279W, strain paf1, stronger effect = lower value 0.905 | locus YCL016C, strain dcc1, stronger effect = lower value 0.77 | locus YCL029C, strain bik1, stronger effect = lower value 0.808 | locus YDL005C, strain med2, stronger effect = lower value 0.167 | locus YDL035C, strain GPR1, stronger effect = lower value 0.703 | locus YDL074C, strain BRE1, stronger effect = lower value 0.658 | locus YDL101C, strain DUN1, stronger effect = lower value 0.616 | locus YDL185W, strain tfp1, stronger effect = lower value 0.789 | locus YDL192W, strain arf1, stronger effect = lower value 0.628 | locus YDR069C, strain doa4, stronger effect = lower value 0.768 | locus YDR101C, strain arx1, stronger effect = lower value 0.745 | locus YDR137W, strain rgp1, stronger effect = lower value 0.268 | locus YDR150W, strain NUM1, stronger effect = lower value 0.861 | locus YDR159W, strain sac3, stronger effect = lower value 0.705 | locus YDR162C, strain NBP2, stronger effect = lower value 0.344 | locus YDR195W, strain ref2 1.22 [resistant] | locus YDR318W, strain mcm21, stronger effect = lower value 0.772 | locus YDR334W, strain swr1, stronger effect = lower value 0.831 | locus YDR335W, strain msn5, stronger effect = lower value 0.85 | locus YDR388W, stronger effect = lower value 0.728 | locus YDR392W, strain spt3, stronger effect = lower value 0.64 | locus YDR502C, strain sam2, stronger effect = lower value 0.673 | locus YEL003W, strain gim4, stronger effect = lower value 0.834 | locus YEL061C, strain CIN8, stronger effect = lower value 0.747 | locus YER015W, strain faa2, stronger effect = lower value 0.911 | locus YER016W, strain bim1, stronger effect = lower value 0.864 | locus YER110C, stronger effect = lower value 0.885 | locus YER155C, strain BEM2 (second series), stronger effect = lower value 0.806 | locus YER155C, strain BEM2, stronger effect = lower value 0.835 | locus YER167W, strain BCK2, stronger effect = lower value 0.77 | locus YFR010W, strain ubp6, stronger effect = lower value 0.862 | locus YGL078C, strain dbp3, stronger effect = lower value 0.874 | locus YGL086W, strain mad1, stronger effect = lower value 0.781 | locus YGL167C, strain pmr1, stronger effect = lower value 0.612 | locus YGL240W, strain doc1, stronger effect = lower value 0.886 | locus YGL248W, strain PDE1, stronger effect = lower value 0.685 | locus YGL253W, strain hxk2, stronger effect = lower value 0.79 | locus YGR078C, strain PAC10, stronger effect = lower value 0.669 | locus YGR135W, strain pre9, stronger effect = lower value 0.698 | locus YGR252W, strain gcn5, stronger effect = lower value 0.625 | locus YHR013C, strain ard1, stronger effect = lower value 0.701 | locus YHR027C, strain rpn1, stronger effect = lower value 0.81 | locus YHR079C, strain IRE1 (second series), stronger effect = lower value 0.915 | locus YHR129C, strain ARP1, stronger effect = lower value 0.777 | locus YHR142W, strain chs7, stronger effect = lower value 0.857 | locus YHR200W, strain rpn10, stronger effect = lower value 0.732 | locus YIL066C, strain RNR3, stronger effect = lower value 0.59 | locus YIL125W, strain kgd1, stronger effect = lower value 0.872 | locus YIR030C, strain dcg1, stronger effect = lower value 0.896 | locus YJL095W, strain BCK1 (second series), stronger effect = lower value 0.878 | locus YJL095W, strain BCK1, stronger effect = lower value 0.379 and 0.881 | locus YJL115W, strain asf1, stronger effect = lower value 0.819 | locus YJL164C, strain tpk1, stronger effect = lower value 0.833 | locus YJL166W, strain qcr8, stronger effect = lower value 0.812 | locus YJL168C, strain set2, stronger effect = lower value 0.927 | locus YJL187C, strain SWE1 (second series), stronger effect = lower value 0.611 | locus YJL187C, strain SWE1, stronger effect = lower value 0.914
0.74 (active) and 0.875 (inactive): locus YHR030C, strain SLT2, stronger effect = lower value
inactive: locus YAL030W, strain snc1, stronger effect = lower value 0.935 | locus YBL061C, strain skt5, stronger effect = lower value 0.929 | locus YBR171W, strain sec66, stronger effect = lower value 0.939 | locus YCL011C, strain gbp2, stronger effect = lower value 0.928 | locus YCL061C, strain MRC1, stronger effect = lower value 0.928 | locus YCL069W, strain vba3, stronger effect = lower value 0.951 | locus YCR088W, strain abp1, stronger effect = lower value 0.97 | locus YDL040C, strain nat1, stronger effect = lower value 0.952 | locus YDR001C, strain nth1, stronger effect = lower value 0.977 | locus YDR297W, strain sur2, stronger effect = lower value 0.949 | locus YEL037C, strain rad23, stronger effect = lower value 0.936 | locus YEL061C, strain CIN8 (second series), stronger effect = lower value 0.957 | locus YER111C, strain swi4, stronger effect = lower value 0.956 | locus YGL173C, strain kem1, stronger effect = lower value 0.947 | locus YGL227W, strain vid30, stronger effect = lower value 0.994 | locus YHR079C, strain IRE1, stronger effect = lower value 0.899 | locus YHR094C, strain hxt1, stronger effect = lower value 0.95 | locus YIL073C, strain SPO22, stronger effect = lower value 0.764 | locus YJL092W, strain hpr5, stronger effect = lower value 0.946 | locus YJL129C, strain trk1, stronger effect = lower value 1.02 | locus YJL134W, strain LCB3, stronger effect = lower value 0.951 | locus YJL154C, strain vps35, stronger effect = lower value 0.955
